# Bioassay records as filed in PubChem.
# Pin1 inh = inhibitors of human Pin1. Pin1 FP peptide displacement, HiFluor488, 10 min. Potency, µM (highest dose often 115 µM), for the others: at the highest dose activity, negative = inhibition, usual class: inhibitors. 0.009% of 390,000 active. AID 504891; active = well fitted inhibition curve with a large enough effect in the polarisation, with a control signal flat, not every such curve was filed as active; inconclusive = small, poorly fitted or top-dose-only effect, or effect the other way, or a change in a side signal; inactive = no such curve, though single readings can be large or run the other way; the % refers to the polarisation; also: % is scaled to controls: 0 for no effect and ±100 for the full control effect
# Target sequence (Q13526 whole entry, looked up): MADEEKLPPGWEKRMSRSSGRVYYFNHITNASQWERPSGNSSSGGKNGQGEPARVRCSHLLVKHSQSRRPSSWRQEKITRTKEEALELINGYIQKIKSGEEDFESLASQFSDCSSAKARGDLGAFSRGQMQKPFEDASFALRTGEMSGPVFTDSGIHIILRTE
# A549 tox = A549 cytotoxicity, counter-screen for Nrf2 inhibitors | A549 ARE-Fluc cells, CellTiter-Fluor viability, 18-24 h | Potency, µM (top dose mostly 46 µM), for the others: at the top dose activity change, negative = cytotoxicity, most hits filed as inhibitors | 0.16% of 390,000 active; also: % is scaled to controls: 0 for no effect and ±100 for the full control effect
#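 A549 ARE_Fluc cells in 5% FBS OPTI-MEM were exposed to compounds in concentration-response for 18-24 h at 37 deg C. Viability was read by CellTiter-Fluor fluorescence (Ex 405/Em 525) after 30 min, before the luciferase read.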
# Nrf2 inh = Nrf2 pathway inhibition; 2.1% of 360,000 active; Potency, µM (top dose mostly 46 µM), without a hit: at the top dose activity change, negative = inhibition, most hits filed as inhibitors; A549 ARE-Fluc reporter, luciferase luminescence, 18-24 h; also: % is scaled to controls: 0 for no effect and ±100 for the full control effect; nearly all actives have a fitted effect of over 60% in size
#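 Nrf2 function is reported as luminescence of an ARE-controlled luciferase in A549 cells. Compounds were tested at several concentrations, and a CellTiter-Fluor read on the same wells flagged cytotoxicity.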
# Nrf2 ARE act = activators of Nrf2 (ARE) signaling. AREc32 ARE-luciferase reporter (MCF7-derived line), luminescence, 24 h. 0.31% of 410,000 active. Potency, µM (titrated, usually from 46.1 µM), without a hit: at the top dose activation, usual class: activators; also: % of control where 0% means no effect; nearly all actives have a fitted effect of over 65% in size
#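 Luciferase luminescence (Steady-Glo, 30 min at room temperature) served as the read-out of ARE activation in AREc32 cells treated with compounds for 24 hr at 37 deg C.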
# Numbers without * were called inactive; u = inconclusive; x = no result given; ! = not confirmed by another sample; [ ] = another dose, or the depositor's remark. Sampled rows, rich in hits. Any-hit rate of the full collection: about 2.2%. Unless noted, calls follow the shape of the dose curve; as a rule, active = well fitted curve in the direction sought with a large enough effect; inconclusive = small, poorly fitted or top-dose-only effect, or another doubt; inactive = no such curve, though single readings can be large; an effect the other way counts as inactive or inconclusive. Potency is read from the fitted curve at half-maximal effect.
SMILES,Pin1 inh,A549 tox,Nrf2 inh,Nrf2 ARE act
O=c1oc2ccccc2c(Nc2ccc(F)cc2)c1[N+](=O)[O-],1%,-13%,-25%,28%
COc1ccc(S(=O)(=O)Nc2ccc3ccccc3c2)cc1C,5%,-15%,21µM*,4%
CCN(c1ccccc1)C(CNS(=O)(=O)c1ccccc1)c1ccccc1 (stereo not drawn),0%,-24%,23µM*,0%
Cc1ccc(S(=O)(=O)N(C)C)cc1NC(=O)c1cncc(Br)c1,-3%,-18%,12µM*,-2%
O=[N+]([O-])C(=C1SCCS1)C(=C(Cl)Cl)N1CCCCC1,0%,-10%,-13%,0%
O=C(NC1CCCCC1)c1ccc(CSc2nc3ccncc3n2Cc2ccccc2)cc1,9%,-1%,u,7%
CN(C(=O)c1cccc(NC(=O)Cc2ccc([N+](=O)[O-])cc2)c1)C1CC1,-3%,-6%,21µM*,3%
COc1ccc(NC(=O)c2c(NC(=O)c3ccncc3)sc3c2CCC(C(C)(C)C)C3)cc1 (stereo not drawn),-1%,-15%,18µM*,1%
COc1ccc(-c2nc3ccc(C(=O)NCC(OC)OC)cc3nc2-c2ccc(OC)cc2)cc1,-11%,-7%,-7%,0%
O=C1CCc2cc(S(=O)(=O)Nc3cccc(-c4ccccc4)c3)ccc2N1,-1%,-5%,u,x
Cc1cccc(C)c1OC1(c2ccccc2)OC(=O)c2ccccc21 (stereo not drawn),25%,u,u,-1%
CC1=C(C(=O)Nc2cc(C)cc(C)c2)C2(CCCCC2)OC1=O,2%,-14%,9%,1%
COCCCNC(=O)c1ccc(-n2c(-c3ccccc3)cc3c2CCCCC3)cc1,59%,-14%,u,u
N#Cc1c(C(F)(F)F)cc(-c2cccs2)nc1SCc1cccnc1,-1%,u,13µM*,8%
CCn1c2c(c(=N)c3c1CCC3)CCC2,0%,-1%,31%,0%
COC(=O)C1=C[C@@H](C(=O)OC)C2C3=C(C(=O)[C@@]2(C)NC(=O)c2ccccc2)[C@H](c2ccccc2)n2c(=O)n(-c4ccccc4)c(=O)n2[C@@H]3C1 (stereo partly drawn),13%,-5%,-10%,x
CCOC(=O)c1c(NC(=O)COC)sc2c1CCCC2,-1%,14%,1%,-1%
CC(=O)CCSc1nnc(-c2cccc(S(=O)(=O)N3CCOCC3)c2)o1,3%,-1%,9%,0%
CN1CCN(CCCN2c3ccccc3Sc3ccc(Cl)cc32)CC1,2%,18µM*!,8.2µM*!,-4%
O=C/C(=C\Nc1ccccn1)c1nc2cc(Cl)ccc2o1,31%,3%,26%,23%
COc1ccc(NC(=O)CN(C)S(=O)(=O)c2ccc3[nH]c4c(c3c2)CCCC4)cc1Cl,20%,-3%,u,5%
N#Cc1c(N)nc(SCC(=O)OCc2ccccc2)c(C#N)c1-c1ccco1,29%,10%,-10%,8%
N#Cc1c(NC(=O)c2cc(-n3cnnc3)ccc2Cl)sc2c1CCCC2,0%,-18%,23µM*,11%
CC(C)CCn1c(=O)c2sccc2n2c(CCCC(=O)NC3CCC(C)CC3)nnc12 (stereo not drawn),-3%,-5%,19%,-1%
Cn1nc(C(F)(F)F)c(/C=N/OC(=O)c2ccccc2Cl)c1SCc1ccc(Cl)cc1,1%,u,21µM*,-1%
SMILES,Pin1 inh,A549 tox,Nrf2 inh,Nrf2 ARE act
O=C(Nc1nc(-c2ccccc2)cs1)C1CCCN(S(=O)(=O)c2ccccc2)C1 (stereo not drawn),16%,0%[1.84 µM],21µM*,0%
Cc1cc(C)cc(NC(=O)NCCn2nnc3cc(S(=O)(=O)N(C)C)ccc32)c1,-2%,4%,x,0%
Cc1ccc(C)c(NC(=O)c2cc(=O)c3cc(C)cc(C)c3o2)c1,11%,-4%,19%,1%
O=C1OC(Nc2ccc3c(c2)OCO3)c2ccccc21 (stereo not drawn),-26%,-17%,u,11µM*
S=C(NCCCc1cnc[nH]1)NCCCN(Cc1ccc(Cl)cc1)c1ccc(Br)cc1,-2%,-9%,u,x
COCC(=O)N(CCc1ccc(OC)c(OC)c1)Cc1cc2cc(C)ccc2nc1Cl,-1%,-1%,16µM*,0%
CCC(=O)NC(c1ccc(F)cc1)c1cc(Cl)c2cccnc2c1O (stereo not drawn),10%,-11%,u,x
CCCn1c(N/N=C\C=C\c2ccccc2)nc2c1c(=O)[nH]c(=O)n2C,u,0%,9.2µM*,10%
CC1CC(NC(=O)c2cc3c(=O)n4ccccc4nc3n2C)CC(C)(C)C1 (stereo not drawn),-8%,16%,21µM*,0%
CCn1c(SCC(=O)N2CCC(C)CC2)nnc1-c1ccccc1O,1%,1%,x,0%
C#CCSc1nc(-c2ccccc2)cc(C(F)(F)F)c1C#N,u,2%,-16%,8.9µM*
CCCOc1ccc(CNC(=O)c2ccc(C)c(-n3c(C)nc4cccnc43)c2)cc1,-2%,0%,-13%,4%
COc1ccc(-c2cc(C3CCN(c4ccc(C(C)=O)cc4[N+](=O)[O-])CC3)[nH]n2)cc1,2%,u,16µM*,-1%
CC1Cc2ccccc2N1C(=O)CSc1nnc(-c2ccccc2Cl)o1 (stereo not drawn),10%,0%,-29%,1.8µM*
CC1CCN(S(=O)(=O)c2ccc(C(=O)Nc3ccccc3-c3nc4ccccc4[nH]3)cc2)CC1,1%,-9%,26µM*,0%
CN(C)Cc1c(C(=O)N/N=C/c2cccc(OCc3c(F)cccc3Cl)c2)nnn1-c1nonc1N,-10%,0%,3.7µM*,0%
COC(=O)c1nc(Nc2cc(F)cc(F)c2)nc(NC2CCCC2)n1,9%,1%,17%,x
O=S(=O)(c1cccc(C(F)(F)F)c1)N1CCC(Oc2ccc(-n3cnnn3)cc2)CC1,4%,u,18µM*,0%
Cc1cc(=O)n2nc(-c3ccccc3)sc2c1C#N,1%,-11%,16%,2.2µM*
O=S(=O)(c1ccsc1)N1CCN(c2nc(-c3cccs3)nc3ccccc23)CC1,u,0%,4%,x
Cc1cccc(NS(=O)(=O)c2ccc(NC(=O)CN(c3cc([N+](=O)[O-])ccc3C)S(C)(=O)=O)cc2)c1,0%,u,18µM*,3%
O=c1[nH]nc(-c2ccc(NCCO)c([N+](=O)[O-])c2)c2ccccc12,0%,-13%,u,3%
CCc1c(C)nc2ncnn2c1N1CCCC(C(=O)Nc2ccc(NC(C)=O)cc2)C1 (stereo not drawn),-1%,4%,-2%,0%
CC(=O)c1ccc(-n2nnnc2SCC(=O)Nc2cccc(NC(=O)c3ccco3)c2)cc1,23%,-13%,23µM*,7%
Cc1ccc(NC(=O)c2ccc(NC(=O)N3CCSc4ncccc43)cc2)cc1Cl,u,-27%,u,3%
